Assay [1] in a line: qHTS assay to identify small molecule agonists of the TGF-beta/Smad signaling pathway (AID 1346859; active = well fitted activation curve with a large enough effect in the signal ratio in the repeat runs, not every such curve was filed as active; the % refers to the signal ratio; also: series mostly up to about 77 µM). Put shortly:
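Reporter line: HEK 293T with stably integrated SBE-controlled beta-lactamase. Compound exposure lasts 5 hr at 37 C and 5% CO2; substrate loading follows for 2 hr at room temperature, with emission read at 460 and 530 nm.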
In general terms: qHTS replaces the single test concentration by a dilution series.

Assay [2] addresses Thyrotropin-releasing hormone receptor (Homo sapiens) (UniProt P34981). Description: qHTS assay to identify small molecule antagonists of the thyrotropin-releasing hormone receptor (TRHR) signaling pathway (AID 1346877; active = well fitted inhibition curve with a large enough effect in the repeat runs, not every such curve was filed as active; also: series mostly up to about 51 µM). The gist of the method:
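TRHR-expressing HEK293 cells were seeded, cultured 18 h at 37 °C, then loaded with calcium dye for 2 h. Compounds were pre-incubated 5 min at room temperature before 1 nM TRH (final) was added, and kinetic fluorescence was recorded for 3 min.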

Assay [3] shares this target. Description: qHTS assay to identify small molecule agonists of the thyrotropin-releasing hormone receptor (TRHR) signaling pathway (AID 1346891; calls by dose curve; also: series mostly up to about 58 µM). Put shortly:
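Cells: TRHR-Hek293, seeded and incubated 18 h. Dye loading: 2 h at 37 °C. Compound added from DMSO stock by pin tool. Read-out: kinetic calcium fluorescence over 3 min.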

The nature of assay [4]: Human pregnane X receptor (PXR) small molecule agonists, qHTS cell viability counter screen (AID 1346977). Also: nearly all actives have a fitted effect of over 50% in size. Put shortly: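 Cytotoxicity counter screen run in the same wells as the PXR luciferase assay, using PXR-Luc HepG2 cells in charcoal-stripped serum medium. Viability: CellTiter-Fluor fluorescence after 24hr compound treatment.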
Assay [5] in a line: Caspase-3/7 induction in HepG2 cells by small molecules, qHTS assay (AID 1346978). Also: nearly all actives have a fitted effect of over 15% in size. Put shortly: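 Wild-type HepG2 cells, 2,000/well, settled 5 hr at 37 C and 5% CO2, then compound-treated for 17 hr; caspase-3/7 activity read by luminescent Caspase-Glo 3/7 after 30 min at room temperature.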
The nature of assay [6]: Caspase-3/7 induction in CHO-K1 cells by small molecules, qHTS cell viability counter screen (AID 1346979). Also: nearly all actives have a fitted effect of over 35% in size. The gist of the method:
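Cytotoxicity counter screen run in parallel with the caspase-3/7 assay: CHO-K1 cells, 16hr compound treatment at 37C, then CellTiter-Fluor for 1hr before fluorescence reading.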

The nature of assay [7]: Caspase-3/7 induction in CHO-K1 cells by small molecules, qHTS assay (AID 1346980). Also: nearly all actives have a fitted effect of over 15% in size. The gist of the method:
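Wild-type CHO-K1 cells exposed to compounds for 17hr at 37 C, 5% CO2. Caspase-3/7 activity then measured by Caspase-Glo 3/7 luminescence after 30min at room temperature.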

The nature of assay [8]: Caspase-3/7 induction in HepG2 cells by small molecules, qHTS cell viability counter screen (AID 1346981). Also: series mostly up to about 92 µM; nearly all actives have a fitted effect of over 30% in size. Put shortly:
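Wild-type HepG2 cells (2,000/well) were allowed to settle for 5 hr at 37 C, 5% CO2, then dosed with compounds in DMSO by pin transfer. After 16 hr at 37 C, CellTiter-Fluor was added and fluorescence read 1 hr later.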

The target in assay [9] is Nuclear receptor subfamily 1 group I member 2 (Homo sapiens) (UniProt O75469). As to the kind of experiment: Human pregnane X receptor (PXR) small molecule agonists, qHTS assay (AID 1346982). Also: nearly all actives have a fitted effect of over 35% in size. Also: potency is read from the fitted curve at half-maximal effect. Put shortly:
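PXR-Luc HepG2 cells (CYP3A4 promoter-driven luciferase) were seeded in medium with 5% charcoal-stripped FBS, left 5 hr at 37 C, then exposed to compounds in DMSO for 24 hr. Luminescence was read after ONE-Glo addition.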

In assay [10] the target is Nuclear receptor subfamily 1 group I member 2 (Rattus norvegicus) (UniProt Q9R1A7). Description: Rat pregnane X receptor (rPXR) activation by small molecules, qHTS assay (AID 1346983). Also: nearly all actives have a fitted effect of over 20% in size. The conditions noted are these: rPXR luciferase reporter cells, One-Glo luminescence, 24 h; max activation: hits give high values. The gist of the method:
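Cell-based rPXR activation assay: rPXR cells, 2,000 per well, rested 5hr at 37 C, then exposed to compounds in DMSO for 24 hr at 37 C. Luciferase activity read by One-Glo luminescence after 30 min at room temperature.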

Unmarked numbers belong to inactive results. Results filed as inconclusive are left out. Activity calls are given as the source filed them. Unless noted, calls follow the shape of the dose curve; as a rule, active = well fitted curve in the direction sought with a large enough effect in the repeat runs; inconclusive = weak or mixed curves; inactive = no such curve, though single readings can be large; an effect the other way counts as inactive or inconclusive.
% is scaled to controls: 0 for no effect and ±100 for the full control effect.

Nuclear receptor subfamily 1 group I member 2 (Homo sapiens), sequence (O75469 whole entry, looked up): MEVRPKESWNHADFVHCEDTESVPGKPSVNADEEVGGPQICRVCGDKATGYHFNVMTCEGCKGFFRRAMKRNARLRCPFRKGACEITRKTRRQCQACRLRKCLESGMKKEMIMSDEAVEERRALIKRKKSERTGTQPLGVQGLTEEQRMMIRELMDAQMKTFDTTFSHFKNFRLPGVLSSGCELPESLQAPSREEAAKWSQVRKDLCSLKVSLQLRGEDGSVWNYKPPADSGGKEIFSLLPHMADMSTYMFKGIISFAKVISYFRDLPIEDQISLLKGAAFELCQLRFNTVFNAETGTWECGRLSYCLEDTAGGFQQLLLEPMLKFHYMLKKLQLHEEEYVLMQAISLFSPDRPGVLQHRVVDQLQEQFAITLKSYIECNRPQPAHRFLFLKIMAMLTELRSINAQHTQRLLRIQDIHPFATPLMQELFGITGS
Thyrotropin-releasing hormone receptor (Homo sapiens), sequence (P34981 whole entry, looked up): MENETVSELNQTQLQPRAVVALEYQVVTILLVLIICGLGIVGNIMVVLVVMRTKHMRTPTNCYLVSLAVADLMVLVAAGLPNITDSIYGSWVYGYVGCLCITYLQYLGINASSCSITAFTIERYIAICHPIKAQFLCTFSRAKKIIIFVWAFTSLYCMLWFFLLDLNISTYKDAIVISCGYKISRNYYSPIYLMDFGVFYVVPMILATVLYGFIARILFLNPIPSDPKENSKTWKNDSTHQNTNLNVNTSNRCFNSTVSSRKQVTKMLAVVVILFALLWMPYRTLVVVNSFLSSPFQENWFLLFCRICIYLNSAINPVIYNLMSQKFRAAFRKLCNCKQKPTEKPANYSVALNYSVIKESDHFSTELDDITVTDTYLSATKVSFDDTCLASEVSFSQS
Nuclear receptor subfamily 1 group I member 2 (Rattus norvegicus), sequence (Q9R1A7 whole entry, looked up): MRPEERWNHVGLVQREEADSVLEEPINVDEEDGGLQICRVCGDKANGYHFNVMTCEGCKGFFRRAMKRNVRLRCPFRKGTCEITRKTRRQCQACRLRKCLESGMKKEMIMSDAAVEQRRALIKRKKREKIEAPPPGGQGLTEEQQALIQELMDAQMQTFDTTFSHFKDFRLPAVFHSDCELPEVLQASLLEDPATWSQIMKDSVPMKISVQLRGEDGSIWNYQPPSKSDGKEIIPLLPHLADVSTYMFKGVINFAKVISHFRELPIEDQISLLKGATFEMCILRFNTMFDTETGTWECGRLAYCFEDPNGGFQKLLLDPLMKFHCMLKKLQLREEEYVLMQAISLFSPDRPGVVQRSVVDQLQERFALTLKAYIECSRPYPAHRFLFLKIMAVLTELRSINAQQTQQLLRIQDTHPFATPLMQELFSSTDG

Turning to `Nc1cc(S(=O)(=O)O)ccc1O`, the result in assay [1], in assay [2], in [4], in assay [5], in assay [7] and in assay [8] was inactive. The Potency result in assay [3], in assay [6] and in assay [9] was “inactive” each time.
Turning to `Cc1ccccc1C#N`, the outcome in [1], in [2], in assay [4], in assay [5], in assay [7] and in assay [8] was inactive. Besides, the Potency result in assay [3], in assay [6] and in assay [9] was “inactive” in each case.
Turning to `CCC(=O)OCCOc1ccccc1`, the outcome in assay [1], in assay [2], in assay [4], in assay [5], in assay [7] and in assay [8] was inactive. Further, the Potency entry in assay [3], in assay [6] and in assay [9] was “inactive” each time.
With `CN(C)CCc1c[nH]c2ccc(C[C@H]3COC(=O)N3)cc12`, the result in [1], in assay [2], in assay [4], in assay [5], in assay [7] and in assay [8] was inactive. In addition, the Potency entry in [3], in assay [6] and in assay [9] was “inactive” throughout. The max activation in assay [10] was -1.7%.
Consider `CC1(C)CC(N)CC(C)(C)N1`, for which the call in assay [1], in [2], in assay [4], in assay [5], in [7] and in assay [8] was inactive. The Potency entry in [3], in assay [6] and in [9] was “inactive” throughout.
With `CNC(C)=O`, the outcome in assay [1], in [2], in assay [4], in [5], in assay [7] and in assay [8] was inactive. Besides, the Potency entry in assay [3], in assay [6] and in assay [9] was “inactive” in each case.
On to `C=C(C)C(=O)OCCCC`, for which the outcome in assay [1], in assay [2], in [4], in assay [5], in assay [7] and in [8] was inactive. Moreover, the Potency entry in assay [3], in assay [6] and in assay [9] was “inactive” throughout.
With `N=C(N)N1CCc2ccccc2C1`, the activation in assay [1] is -1.64% [at 6.97 µM]; in assay [3], 0.0364% [at 5.23 µM]; in assay [9] it was -6.7% [at 8.39 µM]. In assay [2], the activity, negative = inhibition is 4% [at 4.65 µM]. Moreover, the activity change, negative = cytotoxicity in assay [4] is 4.15% [at 8.39 µM]; in assay [6], 6.67% [at 8.39 µM]; in [8], 3.77% [at 8.39 µM]. Moreover, the caspase activation in assay [5] was -1.31% [at 8.39 µM]. Besides, the caspase-3/7 activation in assay [7] is -0.384% [at 8.39 µM]. Besides, the max activation in assay [10] was -0.056%.
`CCCc1ncc(C(=O)O)s1`: the molecule was called inactive in assay [1], in assay [2], in [4], in assay [5], in assay [7] and in assay [8]. Moreover, the Potency entry in assay [3], in assay [6] and in assay [9] was “inactive” in each case.
Take `CC(=O)O[C@@H]1CC2C3CCc4cc(OC(=O)c5ccccc5)ccc4C3CCC2(C)[C@H]1OC(C)=O` (some centres undefined): the call in assay [1], in assay [2], in [4], in assay [5], in assay [7] and in [8] was inactive. Besides, the Potency result in assay [3], in assay [6] and in [9] was “inactive” throughout.
For `CC(C)c1cc(C(C)C)cc(C(C)C)c1`, the outcome in assay [1], in assay [2], in [4], in assay [5], in assay [7] and in assay [8] was inactive. The Potency entry in assay [3] and in assay [9] was “inactive” throughout.
For `CC(C)(C)c1ccc(N)cc1`, the molecule was called inactive in [1], in assay [2], in [4], in assay [5], in [7] and in [8]. Besides, the Potency entry in assay [3] was “inactive”. The Potency in [9] is 68.6 µM (active).
As for `C[n+]1ccccc1/C=N/O`, the molecule was called inactive in assay [1], in [2], in assay [4], in [5], in assay [7] and in assay [8]. Moreover, the Potency result in assay [3], in assay [6] and in assay [9] was “inactive” throughout. In addition, in [10], the max activation was -0.461%.
For `CCC(C)c1nccnc1OC` (centres undefined), the result in assay [1], in [2], in assay [4], in [5], in assay [7] and in assay [8] was inactive. Also, the Potency result in assay [3] and in [9] was “inactive” in each case.
Turning to `O=C(c1ccccc1)c1cccc(O)c1`, the molecule was classed as inactive in assay [1], in assay [2], in [4], in assay [5], in assay [7] and in assay [8]. Besides, in assay [3], the Potency entry is “inactive”. Moreover, in assay [9], the Potency is 55.3 µM (active).
Take `C=CCN1CCc2nc(N)sc2CC1`: the molecule was called inactive in assay [1], in assay [2], in assay [4], in assay [5], in assay [7] and in assay [8]. Further, the Potency result in assay [3], in [6] and in assay [9] was “inactive” in each case. Moreover, the max activation in assay [10] is -4.96%.

Source of the values: PubChem BioAssay (Tox21).
